The target in assay [1] is Retinoic acid receptor alpha (Homo sapiens) (UniProt P10276). Briefly: ATG_RARa_TRANS: Attagene TRANS-FACTORIAL HepG2 Assay for human Retinoic Acid Receptor alpha (RARa) (AID 2283005; active = hit-call score of the fitted dose curve at least 0.9, where 1 is the maximum). The method, boiled down: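 Reporter transcripts, measured by RT-PCR with fluorescent labeling and capillary electrophoresis after 24 h dosing, reflect activity of an exogenous human RARa–GAL4 fusion in transiently transfected HepG2. Fitted for increase relative to DMSO.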

Assay [2] deals with Estrogen receptor (Homo sapiens) (UniProt P03372). Briefly: ATG_ERa_TRANS: Attagene TRANS-FACTORIAL HepG2 Assay for human Estrogen Receptor alpha (ERa) (AID 2282970; active = hit-call score of the fitted dose curve at least 0.9, where 1 is the maximum). To be noted: HepG2 Attagene TRANS ERa GAL4 reporter, mRNA. Summed up: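 Reporter transcripts were measured 24 h after dosing by RT-PCR with fluorescent primer extension and capillary electrophoresis. The system is transiently transfected HepG2 expressing exogenous NR-Gal4 chimeras driving GAL4-UAS reporters; DMSO is the baseline.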

Read-out in assay [3]: Transforming growth factor beta 1 (TGFb1), TGFB1 (gene 7040)
Briefly: BSK_BE3C_TGFb1: BioMAP Diversity Plus: BE3C Assay for Transforming growth factor beta 1 (TGFb1) Biomarker Activity (AID 2283036;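 also: TGF-b1 protein level measured by ELISA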). The note with it: primary human bronchial epithelial cells; actives raise or lower the signal. The method, boiled down: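 TGF-b1 measured via ELISA, 24 h after chemical dosing of human bronchial epithelial cells (BE3C). Overt cytotoxicity assessed in parallel by SRB (0.1%, TCA-fixed, 560 nm); analysis bidirectional relative to DMSO.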

Assay [4] is described as follows: BSK_CASM3C_SRB: Viability Assessment in the BioMAP Diversity Plus: CASM3C Assay (AID 2283050).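 Also: total protein by SRB staining as cytotoxicity measure in parallel cultures.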 To be noted: primary human coronary artery smooth muscle cells.
Read-out in assay [5]: Transforming growth factor beta 1 (TGFb1), TGFB1 (gene 7040)
Briefly: BSK_KF3CT_TGFb1: BioMAP Diversity Plus: KF3CT Assay for Transforming growth factor beta 1 (TGFb1) Biomarker Activity (AID 2283072). To be noted: primary human keratinocytes with fibroblasts; actives raise or lower the signal. The method, boiled down: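 TGF-b1 ELISA on a 24 h dosed co-culture of human keratinocytes and foreskin fibroblasts; cytotoxicity tracked in parallel cultures by SRB staining.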

Read-out in assay [6]: CD40, CD40 (gene 958)
Briefly: BSK_LPS_CD40: BioMAP Diversity Plus: LPS Assay for CD40 Biomarker Activity (AID 2283076). To be noted: primary human HUVEC with PBMC; actives raise or lower the signal. Summed up:
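In the LPS system of human endothelial cells with peripheral blood mononuclear cells, CD40 levels were read by ELISA 24 h post-treatment. Signal changes in either direction were fitted against the DMSO baseline, with parallel SRB protein staining.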

Read-out in assay [7]: Tumor necrosis factor (Homo sapiens) (UniProt P01375)
Briefly: BSK_LPS_TNFa: BioMAP Diversity Plus: LPS Assay for Tumour Necrosis Factor alpha (TNFa) Biomarker Activity (AID 2283085). The note with it: primary human HUVEC with PBMC; actives raise or lower the signal. The method, boiled down: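 ELISA-based TNFa endpoint in a human endothelial–PBMC co-culture sampled 24 h post-exposure. Curves were fitted in both directions using DMSO as baseline of activity.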

Read-out in assay [8]: Vascular cell adhesion molecule 1 (VCAM1), VCAM1 (gene 7412)
Briefly: BSK_LPS_VCAM1: BioMAP Diversity Plus: LPS Assay for Vascular cell adhesion molecule 1 (VCAM1) Biomarker Activity (AID 2283086). To be noted: primary human HUVEC with PBMC; actives raise or lower the signal. Summed up: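 Measured by ELISA: VCAM-1 in LPS-activated HUVEC/PBMC co-cultures 24 h after treatment. Values reflect bidirectional fitting with DMSO as baseline.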

Read-out in assay [9]: CD40, CD40 (gene 958)
Kind of assay: BSK_SAg_CD40: BioMAP Diversity Plus: SAg Assay for CD40 Biomarker Activity (AID 2283088). The note with it: primary human HUVEC with PBMC; actives raise or lower the signal. The method, boiled down: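 CD40 is measured by fluorescence ELISA in an endothelial/PBMC primary human co-culture at 24 h post-dose. Fitting is bidirectional, DMSO baseline. Parallel SRB staining (560 nm) flags cytotoxicity.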

Read-out in assay [10]: CD69, CD69 (gene 969)
Briefly: BSK_SAg_CD69: BioMAP Diversity Plus: SAg Assay for CD69 Biomarker Activity (AID 2283089). The note with it: primary human HUVEC with PBMC; actives raise or lower the signal. Summed up: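 Primary human vascular co-culture (umbilical vein endothelium with peripheral blood mononuclear cells) exposed to test chemical for 24 h. CD69 levels quantified by fluorescence ELISA; DMSO served as negative control for bidirectional fitting.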

Read-out in assay [11]: Monocyte Chemoattractant Protein-1 (MCP1), CCL2 (gene 6347)
Briefly: BSK_SAg_MCP1: BioMAP Diversity Plus: SAg Assay for Monocyte Chemoattractant Protein-1 (MCP1) Biomarker Activity (AID 2283090). The note with it: primary human HUVEC with PBMC; actives raise or lower the signal. Summed up:
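Values derive from bidirectional fitting of ELISA-measured MCP1 against DMSO controls. Readings were taken 24 h after dosing human vascular endothelial cells co-cultured with peripheral blood mononuclear cells under superantigen stimulation.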

Read-out in assay [12]: Monokine induced gamma interferon (MIG), CXCL9 (gene 4283)
Kind of assay: BSK_SAg_MIG: BioMAP Diversity Plus: SAg Assay for Monokine induced gamma interferon (MIG) Biomarker Activity (AID 2283092). To be noted: primary human HUVEC with PBMC; actives raise or lower the signal. The method, boiled down: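 Endothelial cells and PBMC were co-cultured, exposed to test chemicals, and sampled 24 h later. MIG was measured by ELISA, and responses were fitted in both directions relative to DMSO.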

Assay [13] is described as follows: BSK_SAg_Proliferation: Cell Proliferation Assessment in the BioMAP Diversity Plus: SAg Assay (AID 2283095).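 Also: relative cell number as total protein by SRB absorbance in sub-confluent culture.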 To be noted: primary human HUVEC with PBMC. The method, boiled down:
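A human primary co-culture of umbilical vein endothelium and blood mononuclear cells receives compound; relative cell number is quantified at 96 h by SRB staining and 560 nm absorbance, with DMSO-referenced bidirectional curve fitting.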

A short description of assay [14]: BSK_SAg_SRB: Viability Assessment in the BioMAP Diversity Plus: SAg Assay (AID 2283096).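 Also: cells read one day after compound addition; hits may be either gain or loss of signal compared with DMSO.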 To be noted: primary human HUVEC with PBMC. The method, boiled down:
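SRB absorbance at 560 nm served as the viability read-out. Cells (HUVEC plus peripheral blood mononuclear cells) were TCA-fixed and stained 24 h post-dosing; activity fitted in both directions against DMSO controls.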

A short description of assay [15]: BSK_BT_PBMCCytotoxicity: PBMC Cytotoxicity Assessment in the BioMAP Diversity Plus: BT Assay (AID 2284225).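 Also: PBMC viability measured by Alamar Blue dye reduction fluorescence.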 The note with it: primary human B cells with PBMC. The method, boiled down: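 Primary human co-culture of B cells and PBMC, pre-dosed 1 h then activated with SEB and TSST-1. Cytotoxicity is taken from Alamar Blue dye reduction, added for 6 h at the end of a 90 h incubation.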

Read-out in assay [16]: Secreted IgG (sIgG), gene 3500
Kind of assay: BSK_BT_sIgG: BioMAP Diversity Plus: BT Assay for Secreted IgG (sIgG) Biomarker Activity (AID 2284226). To be noted: primary human B cells with PBMC. The method, boiled down: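 In this multiplexed co-culture system, ELISA quantifies sIgG 24 h post-treatment. Endpoint analysis uses positive fitting direction, DMSO negative control.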

Assay [17] is described as follows: BSK_BT_Bcell_Proliferation: Viability Assessment in the BioMAP Diversity Plus: BT Assay for B cell Proliferation (AID 2284227). The note with it: primary human B cells with PBMC. The method, boiled down:
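Read-out is absorbance at 560 nm from sulforhodamine B staining of total protein, reflecting relative cell numbers in a human B cell and PBMC co-culture after 72 h of chemical exposure. Values were referenced to DMSO.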

Read-out in assay [18]: Interleukin 6 (IL6), IL6 (gene 3569)
Kind of assay: BSK_BT_xIL6: BioMAP Diversity Plus: BT Assay for Interleukin 6 (IL6) Biomarker Activity (AID 2284228). The note with it: primary human B cells with PBMC. Summed up: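 Secreted IL-6 in the primary human B cell plus PBMC system, measured by Luminex at 24 h post-chemical, DMSO as baseline. Alamar Blue viability: 75,000 cells/well, chemical 1 h before SEB/TSST-1 (20 ng/mL each), 90 h, then 6 h dye.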

Read-out in assay [19]: Interleukin 17A (IL17A), IL17A (gene 3605)
Briefly: BSK_BT_xIL17A: BioMAP Diversity Plus: BT Assay for Interleukin 17A (IL17A) Biomarker Activity (AID 2284229). The note with it: primary human B cells with PBMC. Summed up:
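Luminex xMAP quantification of secreted IL-17A after 24 h chemical exposure of a primary human B cell/PBMC co-culture. Signal increases fitted relative to DMSO negative control.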

Read-out in assay [20]: Tumor necrosis factor (Homo sapiens) (UniProt P01375)
Kind of assay: BSK_BT_xTNFa: BioMAP Diversity Plus: BT Assay for Tumor necrosis factor alpha (TNF-alpha) Biomarker Activity (AID 2284230). To be noted: primary human B cells with PBMC. The method, boiled down: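 Human primary co-culture of B cells and peripheral blood mononuclear cells; TNF-alpha in supernatant, 24 h post-dose, Luminex multiplex; DMSO = baseline.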

Here are results for 18 compounds from PubChem BioAssay (EPA / NIEHS).

Inconclusive results are not listed. The source made the active and inactive calls. The calls were made as follows, unless noted: active = hit-call score of the fitted dose curve at least 0.9, where 1 is the maximum; inactive = score below 0.9.

Estrogen receptor (Homo sapiens), sequence (P03372 whole entry, looked up, the tested form may be a part): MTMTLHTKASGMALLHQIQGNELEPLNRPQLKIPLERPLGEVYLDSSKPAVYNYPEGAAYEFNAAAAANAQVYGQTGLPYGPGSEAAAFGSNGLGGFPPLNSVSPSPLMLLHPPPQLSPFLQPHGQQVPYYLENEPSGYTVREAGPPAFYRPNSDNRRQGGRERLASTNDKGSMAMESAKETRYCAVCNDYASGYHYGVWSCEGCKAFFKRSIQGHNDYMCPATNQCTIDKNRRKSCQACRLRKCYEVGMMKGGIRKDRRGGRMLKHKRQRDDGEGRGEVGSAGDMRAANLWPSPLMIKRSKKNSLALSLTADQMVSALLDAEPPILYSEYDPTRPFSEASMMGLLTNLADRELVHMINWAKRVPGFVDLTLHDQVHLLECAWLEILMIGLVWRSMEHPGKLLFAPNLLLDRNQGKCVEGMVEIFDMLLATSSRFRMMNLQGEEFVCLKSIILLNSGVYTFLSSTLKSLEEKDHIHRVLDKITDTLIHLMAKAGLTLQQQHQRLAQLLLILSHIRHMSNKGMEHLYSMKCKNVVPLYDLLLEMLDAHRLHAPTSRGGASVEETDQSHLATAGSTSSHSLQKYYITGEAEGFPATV
Retinoic acid receptor alpha (Homo sapiens), sequence (P10276 whole entry, looked up, the tested form may be a part): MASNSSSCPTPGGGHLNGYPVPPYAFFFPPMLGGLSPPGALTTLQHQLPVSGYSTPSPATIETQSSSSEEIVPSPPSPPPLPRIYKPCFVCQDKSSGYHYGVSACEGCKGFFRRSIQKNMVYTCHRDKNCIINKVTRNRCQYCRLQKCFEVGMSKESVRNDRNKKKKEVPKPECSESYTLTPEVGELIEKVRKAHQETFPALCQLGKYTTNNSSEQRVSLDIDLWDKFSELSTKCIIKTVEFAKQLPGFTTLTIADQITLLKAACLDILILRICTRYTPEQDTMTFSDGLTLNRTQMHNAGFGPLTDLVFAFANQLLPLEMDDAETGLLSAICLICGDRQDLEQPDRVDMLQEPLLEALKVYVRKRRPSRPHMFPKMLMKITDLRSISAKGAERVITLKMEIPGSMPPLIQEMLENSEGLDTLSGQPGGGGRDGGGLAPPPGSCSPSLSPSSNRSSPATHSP
Tumor necrosis factor (Homo sapiens), sequence (P01375 whole entry, looked up): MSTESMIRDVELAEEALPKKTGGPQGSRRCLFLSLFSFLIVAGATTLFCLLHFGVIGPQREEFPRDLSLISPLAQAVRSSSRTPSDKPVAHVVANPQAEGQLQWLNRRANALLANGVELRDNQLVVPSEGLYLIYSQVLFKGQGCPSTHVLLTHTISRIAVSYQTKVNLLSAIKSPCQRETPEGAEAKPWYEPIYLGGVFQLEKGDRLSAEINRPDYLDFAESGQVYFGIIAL

`CO[Si](CCCNCCN)(OC)OC`: the call in assay [1] was inactive.

With `O=C1CCCCCCCCCCCCCC1`, the AC50 (commonly the concentration at which the activity in the assay is half-maximal) in assay [2] was 26.5 µM (active).

`CC(C)CC(=O)CC(C)CC(C)C` (configuration not stated): the result in [3], in [5], in [6], in [7], in [8] and in assay [9] was inactive. Also, the result in assay [10], in [11], in [12], in assay [13], in [14] and in [15] was inactive. In addition, the result in assay [16], in [17], in assay [18], in assay [19] and in assay [20] was inactive. The AC50 in assay [4] is 31.6 µM (active).

For `CCC(C)(CCC(C)C)C(=O)O` (configuration not stated), the result in assay [1] was inactive.

Consider `CC(=O)Nc1c(I)c(NC(C)=O)c(I)c(C(=O)O)c1I`, for which, in assay [1], the outcome was inactive.

On to `Sc1nc2ccccc2s1`, for which the result in [3], in assay [4], in assay [5], in assay [6], in [7] and in assay [8] was inactive. The outcome in [9], in assay [10], in [11], in assay [12], in [13] and in assay [14] was inactive. For the same compound, the result in assay [15], in [16], in [17], in assay [18], in [19] and in assay [20] was inactive.

`CCC(C)=NO`: the outcome in assay [3], in assay [4], in [5], in [6], in [7] and in assay [8] was inactive. For the same compound, the result in assay [9], in assay [10], in assay [11], in assay [12], in [13] and in [14] was inactive.

As to `O=[N+]([O-])c1ccc2nc[nH]c2c1`, the result in [2] was inactive.

Turning to `c1ccc2c(c1)Oc1ccccc1S2`, in [2], the AC50 was 27.9 µM (active).

Take `CCCCCCC(O)CCCCCCCCCCC(=O)OC` (configuration not stated): the compound was classed as inactive in [1], in [3], in [4], in [5], in assay [6] and in assay [7]. In addition, the result in assay [8], in assay [9], in assay [10], in [11], in assay [12] and in assay [13] was inactive. The outcome in [14], in assay [15], in [16], in assay [17], in assay [18] and in assay [19] was inactive. In addition, the result in assay [20] was inactive.

As for `COC(=O)/C=C\C(=O)OC`, the result in assay [3], in [4], in assay [5], in [6], in [7] and in assay [9] was inactive. For the same compound, the result in [10], in assay [11], in assay [12], in assay [13], in assay [14] and in [15] was inactive. For the same compound, the outcome in assay [17], in [19] and in assay [20] was inactive. In addition, the AC50 in assay [8] is 8.6 µM (active); in assay [16] it was 20 µM (active); in assay [18] it was 14.5 µM (active).

With `O=C(C(=O)c1ccccc1)c1ccccc1`, the result in assay [3], in assay [4], in assay [5], in assay [6], in assay [7] and in [8] was inactive. The outcome in assay [9], in assay [10], in assay [11], in assay [12], in [13] and in assay [14] was inactive. The outcome in [15], in [16], in assay [17], in assay [18], in assay [19] and in [20] was inactive.

On to `CCC(C)NC(N)=O` (configuration not stated), for which, in [2], the compound was called inactive.

Consider `CCOc1ccc2c(c1)C(C)CC(C)(C)N2` (configuration not stated), for which the result in assay [1] was inactive.

As for `CCCCCCCCCC/C=C/C1CC(=O)OC1=O` (configuration not stated), the outcome in [3], in assay [4], in [5], in assay [6], in [7] and in [8] was inactive. Moreover, the result in assay [9], in [10], in assay [11], in [12], in assay [13] and in assay [14] was inactive. Further, the result in [15], in [16], in [17], in assay [18], in assay [19] and in assay [20] was inactive.

For the compound `CCCCCC1CCCC(=O)O1` (configuration not stated), in assay [1], the call was inactive.

Consider `O=[N+]([O-])c1ccccc1C(F)(F)F`, for which the compound was called inactive in assay [1].

With `c1cc[c]([Bi]([c]2ccccc2)[c]2ccccc2)cc1`, the AC50 in assay [2] was 4.16 µM (active).
